Results from PubChem BioAssay (NCATS).
Inconclusive results are not listed. The source made the active and inactive calls.

Assay: not given
Conditions: Ebola virus entry cell assay, ratio channel
With `CN/C(=C\[N+](=O)[O-])NCCSCc1ccc(CN(C)C)o1` the outcome was “inactive”.
With `N[C@@H](Cc1ccc(N(CCCl)CCCl)cc1)C(=O)O` the outcome was “inactive”.
For `O=C1CC[C@@]2(O)[C@H]3Cc4ccc(O)c5c4[C@@]2(CCN3CC2CC2)[C@H]1O5`, the outcome was “inactive”.
In the case of `CN(C/C=C/C#CC(C)(C)C)Cc1cccc2ccccc12`, the outcome is reported as “inactive”.
In the case of `CC(c1cc2ccccc2s1)N(O)C(N)=O` (stereo unspecified), the outcome is reported as “inactive”.
For `Oc1cn2c(n1)Nc1ccc(Cl)c(Cl)c1C2`, the outcome was “inactive”.
For `Cc1ncc([N+](=O)[O-])n1CCO`, the outcome was “inactive”.

Assay: Immunotoxin (HA22) sensitization/mitigation study. Vehicle arm (PBS) (AID 1159510); also: potency is read from the fitted curve at half-maximal effect
Conditions: cancer cells viability with PBS vehicle (HA22 study); series mostly up to 46.1 µM; viability (% of control): at the top concentration
For `CC(=O)O[C@@]12CO[C@@H]1C[C@H](O)[C@@]1(C)C(=O)[C@H](O)C3=C(C)[C@@H](OC(=O)[C@H](O)[C@@H](NC(=O)OC(C)(C)C)c4ccccc4)C[C@@](O)([C@@H](OC(=O)c4ccccc4)[C@H]21)C3(C)C`, the “viability (% of control)” value was 7.56% (inactive).
In the case of `COc1ccc2nc(S(=O)Cc3ncc(C)c(OC)c3C)[nH]c2c1` (stereo unspecified), the “viability (% of control)” value is reported as 85% (inactive).
In the case of `O=C(CCCCCCC(=O)Nc1ccccc1)NO`, the Potency is reported as 0.0959 µM (active).
For `CC(C)C[C@H](NC(=O)[C@H](Cc1ccccc1)NC(=O)c1cnccn1)B(O)O`, the Potency was 0.0037 µM (active).
With `Nc1cccc2c1CN(C1CCC(=O)NC1=O)C2=O` (stereo unspecified) the “viability (% of control)” value was 92.4% [at 92.2 µM] (inactive).
In the case of `CNC(=O)c1cc(Oc2ccc(NC(=O)Nc3ccc(Cl)c(C(F)(F)F)c3)cc2)ccn1`, the Potency is reported as 14.8 µM (active).
For `C#Cc1cccc(Nc2ncnc3cc(OCCOC)c(OCCOC)cc23)c1`, the Potency was 16.6 µM (active).
With `Cc1nc(Nc2ncc(C(=O)Nc3c(C)cccc3Cl)s2)cc(N2CCN(CCO)CC2)n1` the Potency was 5.9 µM (active).
In the case of `Cc1oncc1C(=O)Nc1ccc(C(F)(F)F)cc1`, the Potency is reported as 20.9 µM (active).
In the case of `CC(c1cc2ccccc2s1)N(O)C(N)=O` (stereo unspecified), the “viability (% of control)” value is reported as 88.3% [at 92.2 µM] (inactive).

Assay: Immunotoxin (SS1P) sensitization/mitigation study. Vehicle arm (DMEM) (AID 1159513); also: potency is read from the fitted curve at half-maximal effect
Conditions: cell viability with vehicle (DMEM); series mostly up to 46.1 µM; activity, % of control (viability): at the top concentration
For `CC(=O)O[C@@]12CO[C@@H]1C[C@H](O)[C@@]1(C)C(=O)[C@H](O)C3=C(C)[C@@H](OC(=O)[C@H](O)[C@@H](NC(=O)OC(C)(C)C)c4ccccc4)C[C@@](O)([C@@H](OC(=O)c4ccccc4)[C@H]21)C3(C)C`, the “activity, % of control (viability)” value was 15.1% (inactive).
In the case of `COc1ccc2nc(S(=O)Cc3ncc(C)c(OC)c3C)[nH]c2c1` (stereo unspecified), the “activity, % of control (viability)” value is reported as 92.6% (inactive).
For `O=C(CCCCCCC(=O)Nc1ccccc1)NO`, the Potency was 0.481 µM (active).
With `CC(C)C[C@H](NC(=O)[C@H](Cc1ccccc1)NC(=O)c1cnccn1)B(O)O` the Potency was 0.0148 µM (active).
In the case of `Nc1cccc2c1CN(C1CCC(=O)NC1=O)C2=O` (stereo unspecified), the “activity, % of control (viability)” value is reported as 99.7% [at 92.2 µM] (inactive).
With `CNC(=O)c1cc(Oc2ccc(NC(=O)Nc3ccc(Cl)c(C(F)(F)F)c3)cc2)ccn1` the Potency was 20.9 µM (active).
For `C#Cc1cccc(Nc2ncnc3cc(OCCOC)c(OCCOC)cc23)c1`, the Potency was 4.69 µM (active).
With `Cc1nc(Nc2ncc(C(=O)Nc3c(C)cccc3Cl)s2)cc(N2CCN(CCO)CC2)n1` the Potency was 20.9 µM (active).
In the case of `CCC(C)(C)C(=O)O[C@H]1C[C@@H](C)C=C2C=C[C@H](C)[C@H](CC[C@@H]3C[C@@H](O)CC(=O)O3)[C@H]21`, the Potency is reported as 7.1 µM (active).
With `CC(c1cc2ccccc2s1)N(O)C(N)=O` (stereo unspecified) the “activity, % of control (viability)” value was 97.5% [at 92.2 µM] (inactive).
In the case of `Oc1cn2c(n1)Nc1ccc(Cl)c(Cl)c1C2`, the Potency is reported as 0.0066 µM (active).

Assay: High-throughput drug toxicity screening in the BPDCN cell line Gen2.2 (AID 1224824);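 also: cells exposed to compounds for 48 h before reading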
Conditions: Gen2.2 BPDCN cells; at 45.8 µM (top of the series)
How it was run: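 Gen2.2, 500 cells/well, phenol red-free RPMI/10% FBS/Pen-Strep; 48 h cpd, 37 °C/5% CO2; CTG lum, 15 min RT. Norm: DMSO = 100%, bortezomib 9.2 uM final = 0%.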
`C#CCN(C)[C@H](C)Cc1ccccc1` gave a cell viability, % of control (lower = more cytotoxic) of 160%.
Work on `N[C@@H](Cc1ccc(N(CCCl)CCCl)cc1)C(=O)O` yielded a cell viability, % of control (lower = more cytotoxic) of 5.36%.
For `O=C1CC[C@@]2(O)[C@H]3Cc4ccc(O)c5c4[C@@]2(CCN3CC2CC2)[C@H]1O5`, the cell viability, % of control (lower = more cytotoxic) was 200%.

Assay: High-throughput drug toxicity screening in the BPDCN cell line Cal-1 (AID 1224825)
Conditions: Cal-1 BPDCN cell viability, qHTS; at 45.8 µM (top of the series)
How it was run: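 Percent activity derived from CellTiter-Glo luminescence, scaling DMSO to 100% and 9.2 uM final bortezomib to 0%. BPDCN Cal-1 cells (500/well, RPMI plus 10% FBS) incubated with compounds 48 hours at 37C before reading.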
Compound `C#CCN(C)[C@H](C)Cc1ccccc1` has a viability (% of control) of 105%.
Work on `N[C@@H](Cc1ccc(N(CCCl)CCCl)cc1)C(=O)O` yielded a viability (% of control) of 4.8%.
`O=C1CC[C@@]2(O)[C@H]3Cc4ccc(O)c5c4[C@@]2(CCN3CC2CC2)[C@H]1O5` gave a viability (% of control) of 62%.

Assay: qHTS assay for measurement of the activity of small molecule inhibitors on Zika virus induced Caspase-3 activity in human iPSC derived neural progenitor cells (hNPCs) (AID 1224857; active = well fitted inhibition curve with a large enough effect; also: % of control where 0% means no effect; nearly all actives have a fitted effect of over 65% in size)
Conditions: hNPCs ZIKV-induced caspase-3/7, Caspase-Glo luminescence, 6 h; series mostly up to 45.7 µM; activity change, negative = inhibition: at the top concentration
How it was run: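 Pretreat hNPCs with compound 1 h; infect ZIKV 2 FFU/cell; 6 h 37 C, 5% CO2; Caspase-Glo 3/7, 30 min RT; luminescence; normalize to no-virus and virus-only wells.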
In the case of `C#CCN(C)[C@H](C)Cc1ccccc1`, the Potency is reported as “inactive”.
In the case of `N[C@@H](Cc1ccc(N(CCCl)CCCl)cc1)C(=O)O`, the Potency is reported as “inactive”.
In the case of `O=C1CC[C@@]2(O)[C@H]3Cc4ccc(O)c5c4[C@@]2(CCN3CC2CC2)[C@H]1O5`, the “activity change, negative = inhibition” value is reported as 11.7% (inactive).

Assay: qHTS assay for measurement of the activity of small molecule inhibitors on Zika virus induced Caspase-3 activity in human astrocytoma cells (AID 1224859; active = well fitted inhibition curve with a large enough effect;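 also: plate controls were ZIKV-infected untreated cells for no effect and uninfected cells for full effect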)
Conditions: SNB-19 ZIKV-induced caspase-3/7, luminescence, 6 h; series mostly up to 45.7 µM; activity change, negative = inhibition: at the top concentration
How it was run: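 Human SNB-19 astrocytoma cells in RPMI 1640 with 10% FBS receive compound one hour ahead of Zika virus at 2 FFU/cell. After 6 h infection, caspase-3/7 activity is detected by Caspase-Glo luminescence.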
For `C#CCN(C)[C@H](C)Cc1ccccc1`, the outcome was “inactive”.
In the case of `N[C@@H](Cc1ccc(N(CCCl)CCCl)cc1)C(=O)O`, the outcome is reported as “inactive”.
With `O=C1CC[C@@]2(O)[C@H]3Cc4ccc(O)c5c4[C@@]2(CCN3CC2CC2)[C@H]1O5` the outcome was “inactive”.

Assay: qHTS Screen of the MIPE 4.0 Collection Against Ewings Sarcoma (TC71) (AID 1259253; active = well fitted inhibition curve with a large enough effect; also: nearly all actives have a fitted effect of over 40% in size; also: potency is read from the fitted curve at half-maximal effect;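 as to viability (% of DMSO): 100% = DMSO-treated cells and 0% = medium-only wells without cells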)
Conditions: TC71 Ewing sarcoma viability, CellTiter-Glo, 48 h; series mostly up to 45.8 µM; viability (% of DMSO): at the top concentration
How it was run: (§1)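 After a 4 h attachment period in RPMI/5% FBS, cells were pin-dosed with test compounds; DMSO served as negative and 9.2 uM bortezomib (final) as positive control. Luminescent CellTiter-Glo signal at 48 h defined viability.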
With `C#CCN(C)[C@H](C)Cc1ccccc1` the “viability (% of DMSO)” value was 108% (inactive).
With `N[C@@H](Cc1ccc(N(CCCl)CCCl)cc1)C(=O)O` the Potency was 9.35 µM (active).
With `O=C1CC[C@@]2(O)[C@H]3Cc4ccc(O)c5c4[C@@]2(CCN3CC2CC2)[C@H]1O5` the “viability (% of DMSO)” value was 120% (inactive).

Assay: qHTS Screen of the MIPE 4.0 Collection Against Ewings Sarcoma (TC32) (AID 1259256; active = well fitted inhibition curve with a large enough effect;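 also: 100% = DMSO-treated cells and 0% = medium-only wells without cells; nearly all actives have a fitted effect of over 45% in size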)
Conditions: TC32 Ewing sarcoma viability, CellTiter-Glo, 48 h; series mostly up to 45.8 µM; viability (percent of control): at the top concentration
How it was run: as §1
For `C#CCN(C)[C@H](C)Cc1ccccc1`, the “viability (percent of control)” value was 108% (inactive).
For `N[C@@H](Cc1ccc(N(CCCl)CCCl)cc1)C(=O)O`, the “viability (percent of control)” value was 93.8% (inactive).
In the case of `O=C1CC[C@@]2(O)[C@H]3Cc4ccc(O)c5c4[C@@]2(CCN3CC2CC2)[C@H]1O5`, the “viability (percent of control)” value is reported as 122% (inactive).
